PubChem BioAssay (NCI)
The panel holds about 83,000 compounds, 20% with a hit somewhere; the sample as a whole holds those more often.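 Plates (96-well) were seeded with cells, treated with compound at one concentration, and incubated for 48 hours before percent growth was determined.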 Active and inactive are the calls of the source. How the source made its calls: active means growth percent below 10; inactive means the rest.

Tests used:
Test in all cases: NCI-60 one-dose screen, 48 h (100 = growth as untreated, 0 = no growth, -100 = all killed)
Settings in all cases: 10 µM unless noted
DU-145 prostate = system: DU-145 prostate
K-562 leukemia = system: K-562 leukemia
MALME-3M melanoma = system: MALME-3M melanoma
MDA-MB-231 breast = system: MDA-MB-231 breast
SF-268 CNS = system: SF-268 CNS
SF-295 CNS = system: SF-295 CNS
SF-539 CNS = system: SF-539 CNS
UACC-257 melanoma = system: UACC-257 melanoma
M14 melanoma = system: M14 melanoma
RXF 393 renal = system: RXF 393 renal

Measured: growth

c1ccc(-c2nc(N3CCNCC3)c3nc(-c4ccccc4)oc3n2)cc1
inactive: MALME-3M melanoma 91.8% | SF-268 CNS 36.1% | SF-295 CNS 91.2% | UACC-257 melanoma 105% | M14 melanoma 99.7%
active: DU-145 prostate -63.2% | K-562 leukemia -10.7% | MDA-MB-231 breast -81% | SF-539 CNS -40%

COc1ccc2cc(-c3ccc(-c4ccc(C(=N)N)cc4)s3)ccc2c1
inactive: DU-145 prostate 61% | K-562 leukemia 40% | MALME-3M melanoma 104% | MDA-MB-231 breast 100% | SF-268 CNS 94.6% | SF-295 CNS 101% | SF-539 CNS 98.9% | UACC-257 melanoma 104% | M14 melanoma 97.6%

NNc1cccc(/C=C/c2ccccc2)cc1=O
inactive: DU-145 prostate 68.2% | K-562 leukemia 45.5% | MALME-3M melanoma 103% | MDA-MB-231 breast 58.1% | RXF 393 renal 91.9% | SF-268 CNS 57.6% | SF-539 CNS 62.4% | UACC-257 melanoma 95.3% | M14 melanoma 61.4%

Nc1nnc(-c2ccc3ccccc3c2O)o1
inactive: DU-145 prostate 117% | K-562 leukemia 93.5% | MALME-3M melanoma 89.1% | MDA-MB-231 breast 92.4% | RXF 393 renal 99.2% | SF-268 CNS 94.8% | SF-539 CNS 95.7% | UACC-257 melanoma 102% | M14 melanoma 86.4%

Cc1ccc(-c2cc3nc(-c4ccccc4)nc(C(Cl)Cl)n3n2)cc1
active: DU-145 prostate -93.9% | MALME-3M melanoma -3.1% | MDA-MB-231 breast -49.7% | SF-268 CNS -56.6% | SF-295 CNS -69.8% | SF-539 CNS -60.4%
inactive: K-562 leukemia 20.2% | UACC-257 melanoma 18.3%

COc1ccc(C2=Nn3c(nnc3-n3nc(C)cc3C)SC2)cc1
inactive: MALME-3M melanoma 49.9% | SF-268 CNS 29.9% | UACC-257 melanoma 64.7% | M14 melanoma 10%
active: DU-145 prostate -15.9% | K-562 leukemia 4.47% | MDA-MB-231 breast -7.82% | RXF 393 renal 4.22% | SF-539 CNS 1.51%

O=c1c2sc3ncccc3c2nnn1-c1ccccc1
inactive: DU-145 prostate 115% | K-562 leukemia 93.3% | MALME-3M melanoma 105% | MDA-MB-231 breast 97.2% | RXF 393 renal 101% | SF-268 CNS 102% | SF-539 CNS 102% | UACC-257 melanoma 102% | M14 melanoma 108%

COc1cc(-c2ncn(/C=C\C(=O)OC(C)C)n2)cc(C(F)(F)F)c1
active: K-562 leukemia 3.62% | MALME-3M melanoma -1.62% | RXF 393 renal -41.1% | SF-268 CNS -1.06% | SF-539 CNS -36.8%
inactive: DU-145 prostate 15.7% | SF-295 CNS 61.3% | UACC-257 melanoma 60.3%

Clc1cc2c(nn1)Nc1ccccc1S2
inactive: DU-145 prostate 109% | K-562 leukemia 98.2% | MALME-3M melanoma 103% | MDA-MB-231 breast 114% | SF-268 CNS 102% | SF-295 CNS 108% | SF-539 CNS 89% | UACC-257 melanoma 73.5% | M14 melanoma 107%

COc1ccc(-c2c(N)n[nH]c2-c2cc(OC)c3c(c2)OCCO3)cc1
inactive: DU-145 prostate 96.1% | K-562 leukemia 12.1% | MALME-3M melanoma 39.3% | MDA-MB-231 breast 87.7% | RXF 393 renal 74% | SF-268 CNS 79.9% | UACC-257 melanoma 88.1% | M14 melanoma 65.2%

COc1ccc(OC)c(C2OC(c3ccc4ccccc4c3O)=NN2C(C)=O)c1 (configuration not stated)
inactive: DU-145 prostate 77.8% | K-562 leukemia 31.3% | MALME-3M melanoma 43.8% | MDA-MB-231 breast 91.1% | RXF 393 renal 53.1% | SF-268 CNS 80.3% | SF-539 CNS 65.5% | UACC-257 melanoma 57.6% | M14 melanoma 54.6%

COc1cc(/C=C/C(=O)c2ccc(Nc3ncnc4cc(OC)c(OC)cc34)cc2)cc(OC)c1
inactive: DU-145 prostate 115% | K-562 leukemia 41.3% | MALME-3M melanoma 118% | MDA-MB-231 breast 104% | SF-268 CNS 98.4% | SF-295 CNS 93.3% | SF-539 CNS 101% | UACC-257 melanoma 95.1% | M14 melanoma 112%

Cc1[nH]c2ccc(F)cc2c1CCNC(=O)C1CCN(C(=O)c2ccccc2)CC1
inactive: DU-145 prostate 82.9% [25 µM] | K-562 leukemia 90.4% [25 µM] | MALME-3M melanoma 75.6% [25 µM] | MDA-MB-231 breast 79.4% [25 µM] | SF-268 CNS 79.5% [25 µM] | SF-295 CNS 96.1% [25 µM] | SF-539 CNS 86.4% [25 µM] | UACC-257 melanoma 98.3% [25 µM]

Cc1ccc(-c2cc3nc(C(Cl)Cl)nc(-c4cccnc4)n3n2)cc1
active: DU-145 prostate -22% | K-562 leukemia 9.52% | MALME-3M melanoma 5.51% | MDA-MB-231 breast 2.53% | SF-295 CNS 4.01%
inactive: SF-268 CNS 25.7% | SF-539 CNS 63% | UACC-257 melanoma 86% | M14 melanoma 61%

O=C(Nc1cccc(-n2cc(-c3ccncc3)c(-c3ccc(Cl)c(O)c3)n2)c1)Nc1cc(C(F)(F)F)cc(C(F)(F)F)c1
active: DU-145 prostate -28.2% | K-562 leukemia -19.5% | MALME-3M melanoma -23% | MDA-MB-231 breast -88.9% | RXF 393 renal -66.7% | SF-268 CNS -36.4% | SF-539 CNS -63% | UACC-257 melanoma -50.9% | M14 melanoma -37.2%

COc1ccc(-c2cnnn2-c2nonc2-n2cccc2)cc1OC
active: K-562 leukemia 3.29%
inactive: DU-145 prostate 80.9% | MALME-3M melanoma 25.1% | MDA-MB-231 breast 65.7% | RXF 393 renal 75.6% | SF-268 CNS 71.8% | UACC-257 melanoma 79.6% | M14 melanoma 39.9%

CC(=O)Nc1ccc(S(=O)(=O)n2ccc(-c3ccc4c(c3)CCC(C)(C)O4)n2)cc1
inactive: DU-145 prostate 83.5% | K-562 leukemia 36.7% | MALME-3M melanoma 82.5% | MDA-MB-231 breast 88.6% | SF-268 CNS 77.3% | SF-295 CNS 60.2% | SF-539 CNS 73.8% | UACC-257 melanoma 46% | M14 melanoma 64.7%

COc1cc(/C=C/c2cc(/C=C/c3ccc(O)c(OC)c3)n(C(N)=O)n2)ccc1O
active: DU-145 prostate 2.11% | K-562 leukemia -23% | MALME-3M melanoma -4.94% | MDA-MB-231 breast 3.7% | SF-268 CNS -10.7% | SF-295 CNS 4.87% | SF-539 CNS -26.3% | UACC-257 melanoma 0.83% | M14 melanoma -66.2%

CC1(C)C(=O)/C(=C\c2ccc(C(F)(F)F)cc2)C[C@]2(C)[C@H]3CC[C@@H]4[C@H]5[C@H](C(=O)/C=C/c6ccc(C(F)(F)F)cc6)CC[C@]5(CO)CC[C@@]4(C)[C@]3(C)CC[C@@H]12
inactive: DU-145 prostate 109% | K-562 leukemia 86.9% | MALME-3M melanoma 96.2% | MDA-MB-231 breast 98.4% | RXF 393 renal 103% | SF-268 CNS 89.7% | SF-539 CNS 93.7% | UACC-257 melanoma 101% | M14 melanoma 93.1%

COc1ccc(-c2ccc(-c3ccc(-c4ccc(C(=N)N)cc4)s3)s2)cc1OC
inactive: DU-145 prostate 36.4% | MALME-3M melanoma 92.6% | MDA-MB-231 breast 80.2% | SF-268 CNS 87.1% | SF-295 CNS 99.7% | SF-539 CNS 88.9% | UACC-257 melanoma 103% | M14 melanoma 99%
active: K-562 leukemia -50%

Cc1ccc(-c2nc(C(Cl)Cl)n3nc(-c4ccccc4)cc3n2)cc1
active: DU-145 prostate -9.74% | SF-268 CNS 8.85%
inactive: K-562 leukemia 21.2% | MALME-3M melanoma 74.7% | MDA-MB-231 breast 11.5% | SF-295 CNS 66.2% | SF-539 CNS 29.8% | UACC-257 melanoma 94.1% | M14 melanoma 95.7%

N#Cc1c(Nc2ccccc2)nc2n(c1=O)-c1ccccc1Sc1ccccc1-2
inactive: DU-145 prostate 90% | K-562 leukemia 57.6% | MDA-MB-231 breast 63.7% | RXF 393 renal 82.2% | SF-268 CNS 85.3% | SF-295 CNS 84% | SF-539 CNS 84.4% | UACC-257 melanoma 105% | M14 melanoma 95.1%

COc1ccc(/C=C2\CN(Cc3cn(CCNc4ccnc5cc(Cl)ccc45)nn3)C/C(=C\c3ccc(OC)c(OC)c3)C2=O)cc1OC
active: DU-145 prostate 0.0798% | K-562 leukemia 2.21% | MALME-3M melanoma -27.7% | MDA-MB-231 breast -0.28% | RXF 393 renal -52.1% | SF-268 CNS 9.6% | SF-539 CNS -12.5% | UACC-257 melanoma 5.32% | M14 melanoma 3.7%

Cc1ccc(Cc2c(C=O)nc(N)[nH]c2=O)c2ccccc12
inactive: DU-145 prostate 113% | K-562 leukemia 107% | MALME-3M melanoma 98.2% | MDA-MB-231 breast 107% | RXF 393 renal 106% | SF-295 CNS 118% | SF-539 CNS 102% | UACC-257 melanoma 93.2% | M14 melanoma 101%

O=C(Nc1cccc(-n2cc(-c3ccncc3)c(-c3ccc(Cl)c(O)c3)n2)c1)Nc1cccc(C(F)(F)F)c1
inactive: DU-145 prostate 23.1% | K-562 leukemia 13.4% | MDA-MB-231 breast 21.3% | RXF 393 renal 31.3% | SF-268 CNS 28.5% | SF-539 CNS 38.5% | M14 melanoma 16.6%
active: MALME-3M melanoma 1.16% | UACC-257 melanoma -11.6%

COc1cc(NCCCCCN)c2ncccc2c1
inactive: DU-145 prostate 119% | K-562 leukemia 102% | MALME-3M melanoma 99% | RXF 393 renal 129% | SF-268 CNS 106% | SF-295 CNS 112% | UACC-257 melanoma 107% | M14 melanoma 96.8%

O=C1CCCCC1(c1ccccc1)c1ccccc1
inactive: MDA-MB-231 breast 101% | RXF 393 renal 93.8% | SF-268 CNS 98.2% | SF-295 CNS 97% | SF-539 CNS 94% | UACC-257 melanoma 106% | M14 melanoma 99%

Cc1cccc(/C=N/Nc2cc(C)c3cccc(C)c3n2)n1
inactive: DU-145 prostate 101% | K-562 leukemia 69.8% | MDA-MB-231 breast 90.4% | RXF 393 renal 98.2% | SF-268 CNS 101% | SF-539 CNS 88% | UACC-257 melanoma 80% | M14 melanoma 98.4%

CC(=O)Oc1cccc(S(=O)(=O)n2cc(C(=O)C(=O)Nc3ccncc3)c3ccccc32)c1
inactive: DU-145 prostate 104% | MALME-3M melanoma 90.4% | MDA-MB-231 breast 66.1% | RXF 393 renal 90.8% | SF-268 CNS 103% | SF-295 CNS 58.5% | SF-539 CNS 86.7% | UACC-257 melanoma 93.9% | M14 melanoma 102%

COc1ccc(Cn2cc3c(c2-c2cc(OC)c(OC)c(OC)c2)CCc2cnoc2-3)cc1
active: SF-295 CNS 1.12% | SF-539 CNS 2.64% | M14 melanoma 7.62%
inactive: DU-145 prostate 20.2% | K-562 leukemia 14.6% | MDA-MB-231 breast 14% | RXF 393 renal 17.1% | SF-268 CNS 40.9% | UACC-257 melanoma 67.6%

O=C(CSC1CCc2ccccc21)N/N=C/c1ccccc1O (configuration not stated)
inactive: DU-145 prostate 52.8% | MALME-3M melanoma 53.3% | MDA-MB-231 breast 45.2% | RXF 393 renal 75.1% | SF-268 CNS 39.5% | SF-539 CNS 54.7% | M14 melanoma 47.4%

Cc1ccc2ccccc2c1C[n+]1ccccc1
inactive: DU-145 prostate 117% | MALME-3M melanoma 108% | MDA-MB-231 breast 77.8% | RXF 393 renal 105% | SF-268 CNS 106% | SF-295 CNS 101% | SF-539 CNS 105% | UACC-257 melanoma 113% | M14 melanoma 111%
